From PubChem BioAssay (EPA / NIEHS)
Results filed as inconclusive are left out. The source made the active and inactive calls. How the source made its calls: active means hit-call score of the fitted dose curve at least 0.9, where 1 is the maximum; inconclusive means response in the unintended direction; inactive means score below 0.9.

read-out: alkyl and aryl transferase (GSTA2), GSTA2 (gene 2939); test: CLD_GSTA2_48hr: CellzDirect (CLD) Gene Expression Assay for alkyl and aryl transferase (GSTA2) at 48 hours (AID 2283708)
Procedure: CLD_48hr is a cell-based, multiplexed-readout assay that uses hepatocyte, a human liver primary cell, with measurements taken at 48 hours after chemical dosing in a 96-well plate.CLD_GSTA2_48hr is one of 16 assay component(s) measured or calculated from the CLD_48hr assay. It is designed to make measurements of mRNA induction, a form of inducible reporter, as detected with chemiluminescence signals by Quantitative Nuclease Protection Assay (qNPA) technology.Data from the assay component CLD_GSTA2_48hr was analyzed at the endpoint, CLD_GSTA2_48hr, in the positive analysis fitting direction relative to DMSO as the negative control and baseline of activity. Using a type of inducible reporter, gain-of-signal activity can be used to understand changes in the reporter gene as they relate to the gene GSTA2. Furthermore, this assay endpoint can be referred to as a primary readout. To generalize the intended target to other relatable targets, this assay endpoint is annotated to the transferase intended target family, where subfamily is alkyl and aryl transferase.
Human hepatocyte cultures were treated daily for two consecutive days with fresh dosing solutions containing appropriate concentrations of the 320 ToxCast chemicals (chemical identities were blinded to CellzDirect and other ToxCast collaborators), vehicle control (0.2% DMSO), and positive control inducers as summarized in Table 1. […] These replicate data, coupled with internal replicates designed within the blinded ToxCast chemical library, provided additional data to evaluate interindividual differences between hepatocyte preparations and their potential impact on chemical profiles.Cell morphology and integrity were evaluated using phase-contrast microscopy as an indicator of hepatocyte cell health (Tyson & Green, 1987). Cultures for each treatment group (i.e., media, vehicle [0.2% DMSO], positive control inducers [multiple concentrations], and the ToxCast chemicals [multiple concentrations]) were observed and cell morphology was assessed relative to vehicle control cultures at each harvest time point (0, 6, 24, or 48 h). […] Images were evaluated at the conclusion of the study to assess changes in cell integrity and account for the effects of chemical exposure on uncharacteristic changes in concentration-dependent gene expression profiles. The results from these determinations of apparent cytotoxicity were annotated (yes/no) alongside the corresponding qNPA data for reference.At the conclusion of each treatment period, hepatocyte cultures (96-well) were washed with 1 volume of HBSS, lysed by addition of 25 ul ArrayPlate lysis buffer (HTG, Tucson, AZ), and 70 ul/well of Denaturation Oil, denatured by incubation at 95C for 10 min, and frozen at approximately -70C until analysis by nuclease protection assay (qNPA) (Roberts et al., 2007). For qNPA analysis, cell lysates were thawed at 50C for approximately 30 min, qNPA probes were added, and samples were incubated at 95C for 10 min to begin the detection process by denaturing the target RNA, dissociating the duplexes and secondary structure hybridization. At the conclusion of the hybridization period, S1 nuclease reagent was added to each sample to digest all nonprotected nucleotides at 50C for 60-90 min. At the conclusion of the S1 nuclease digestions, all reactions were stopped by transfer of all the samples to fresh plates containing stop solution and incubated at 95C for 15 min to deactivate the enzyme, dissociate the mRNA/ DNA probe heterodimers, and hydrolyze the resulting single stranded mRNA, leaving a stoichiometric amount of single-stranded DNA nuclease protection probe, unmodified in sequence, as the only intact oligonucleotide left in the sample. Neutralization solution was subsequently applied to cooled (room temperature) plates, and samples were transferred to ArrayPlates for overnight incubations at 50Cto allow probes to be captured onto programmed locations on the ArrayPlates. […]

**Q.** For `CCN(CC)C(=O)C(C)Oc1cccc2ccccc12` (stereo not given), which outcome is on record?
**A.** inactive

**Q.** For `COCC(C)N(C(=O)CCl)c1c(C)csc1C` (stereo not given), which AC50 is on record?
**A.** 32.1 µM (active)

**Q.** How did the outcome turn out when `COP(=S)(OC)Oc1ccc([N+](=O)[O-])c(C)c1` was run?
**A.** inactive

**Q.** For `CC(C)N1C(=O)c2ccccc2NS1(=O)=O`, which outcome is on record?
**A.** inactive

**Q.** For `COP(=O)(OC)O/C(C)=C/C(=O)N(C)C`, which outcome is on record?
**A.** inactive

**Q.** Which AC50 does the source give for `CSC(=O)c1c(C(F)F)nc(C(F)(F)F)c(C(=O)SC)c1CC(C)C` here?
**A.** 11.8 µM (active)

**Q.** With `CC(C)(C)C(=O)C(Oc1ccc(Cl)cc1)n1cncn1` (stereo not given) as the compound, how does the outcome read?
**A.** inactive

**Q.** For `Cc1c(COC(=O)[C@@H]2[C@H](/C=C(\Cl)C(F)(F)F)C2(C)C)cccc1-c1ccccc1`, which outcome is on record?
**A.** inactive

**Q.** `CC(C)=CC1C(C(=O)OCc2coc(Cc3ccccc3)c2)C1(C)C` (stereo not given) was tested. Which outcome did it give?
**A.** inactive

**Q.** Which outcome does the source give for `CS(=O)(=O)c1cc(C(F)(F)F)ccc1C(=O)c1cnoc1C1CC1` here?
**A.** inactive

**Q.** `C=C(C)CN(CC)c1c([N+](=O)[O-])cc(C(F)(F)F)cc1[N+](=O)[O-]` was tested. Which outcome did it give?
**A.** inactive

**Q.** `C=CCOC(=O)C(C)(C)OC(=O)c1cc(-n2c(=O)cc(C(F)(F)F)n(C)c2=O)ccc1Cl` was tested. Which outcome did it give?
**A.** inactive

**Q.** How did the outcome turn out when `CCCCC(O)(Cn1cncn1)c1ccc(Cl)cc1Cl` (stereo not given) was run?
**A.** inactive

**Q.** `COc1ccc(-c2ccccc2)cc1NNC(=O)OC(C)C` was tested. Which outcome did it give?
**A.** inactive

**Q.** With `CCCC(=NOCC)C1=C(O)CC(CC(C)SCC)CC1=O` (stereo not given) as the compound, how does the outcome read?
**A.** inactive

**Q.** Which outcome does the source give for `CN=C=S` here?
**A.** inactive

**Q.** `COP(=S)(OC)SCn1nnc2ccccc2c1=O` was tested. Which outcome did it give?
**A.** inactive

**Q.** How did the outcome turn out when `CCOP(=S)(OCC)Oc1nc(Cl)n(C(C)C)n1` was run?
**A.** inactive

**Q.** How did the outcome turn out when `N#Cc1c(Cl)cccc1Cl` was run?
**A.** inactive

**Q.** For `CNC(=O)N(C)c1nnc(C(C)(C)C)s1`, which outcome is on record?
**A.** inactive

**Q.** How did the outcome turn out when `Clc1nc(Cl)nc(Nc2ccccc2Cl)n1` was run?
**A.** inactive

**Q.** Which outcome does the source give for `CCOP(=O)(OCC)Oc1nc(Cl)c(Cl)cc1Cl` here?
**A.** inactive

**Q.** `Cc1ccc(N=CN(C)C=Nc2ccc(C)cc2C)c(C)c1` was tested. Which outcome did it give?
**A.** inactive

**Q.** How did the outcome turn out when `CCNC(=O)NC(=O)C(C#N)=NOC` was run?
**A.** inactive

**Q.** Which outcome does the source give for `O=c1n(Cl)c(=O)n(Cl)c(=O)n1Cl` here?
**A.** inactive

**Q.** Which AC50 does the source give for `Cn1c(-c2ccccc2)cc(-c2ccccc2)[n+]1C` here?
**A.** 2.83 µM (active)

**Q.** With `O=C(O)c1c(Cl)ccc2cc(Cl)cnc12` as the compound, how does the outcome read?
**A.** inactive

**Q.** Which outcome does the source give for `O=C1C2CC=CCC2C(=O)N1SC(Cl)(Cl)Cl` (stereo not given) here?
**A.** inactive

**Q.** With `CCCCC(C#N)(Cn1cncn1)c1ccc(Cl)cc1` (stereo not given) as the compound, how does the outcome read?
**A.** inactive

**Q.** For `CC(C)Nc1nc(Cl)nc(NC(C)C)n1`, which outcome is on record?
**A.** inactive

**Q.** Which outcome does the source give for `O=C(Nc1ccccc1-c1ccc(Cl)cc1)c1cccnc1Cl` here?
**A.** inactive

**Q.** Which outcome does the source give for `CC(C)C1(C)N=C(c2ncccc2C(=O)O)NC1=O` (stereo not given) here?
**A.** inactive

**Q.** With `CCCCOCN(C(=O)CCl)c1c(CC)cccc1CC` as the compound, how does the AC50 read?
**A.** 20 µM (active)

**Q.** How did the outcome turn out when `COC(=O)NC(=S)Nc1ccccc1NC(=S)NC(=O)OC` was run?
**A.** inactive

**Q.** With `N#CN=C1SCCN1Cc1ccc(Cl)nc1` as the compound, how does the outcome read?
**A.** inactive

**Q.** `CC(C)N1C(=O)N(c2ccccc2)CSC1=NC(C)(C)C` was tested. Which outcome did it give?
**A.** inactive

**Q.** Which outcome does the source give for `Nc1cnn(-c2ccccc2)c(=O)c1Cl` here?
**A.** inactive

**Q.** How did the outcome turn out when `OC(c1ccc(Cl)cc1)(c1ccc(Cl)cc1)C(Cl)(Cl)Cl` was run?
**A.** inactive

**Q.** With `CCCN(CC)CC1COC2(CCC(C(C)(C)C)CC2)O1` (stereo not given) as the compound, how does the outcome read?
**A.** inactive

**Q.** For `CS(=O)(=O)c1ccc(C(=O)C2C(=O)CCCC2=O)c([N+](=O)[O-])c1`, which outcome is on record?
**A.** inactive
